Source: PubChem BioAssay
The list is not random: actives were taken first. Their share in the collection is about 2.4%.
D2 ag-1 – activates the human D2 dopamine receptor | P14416 | DiscoveRx PathHunter D2 beta-arrestin, luminescence, 90 min; 100% = 57 uM dopamine signal | activation, % (concentration not given with the values) | 0.084% of 360,000 active | AID 624465; in the data active = activation above about 40%; inconclusive = between about 15% and that limit
Target sequence (P14416 whole entry, looked up): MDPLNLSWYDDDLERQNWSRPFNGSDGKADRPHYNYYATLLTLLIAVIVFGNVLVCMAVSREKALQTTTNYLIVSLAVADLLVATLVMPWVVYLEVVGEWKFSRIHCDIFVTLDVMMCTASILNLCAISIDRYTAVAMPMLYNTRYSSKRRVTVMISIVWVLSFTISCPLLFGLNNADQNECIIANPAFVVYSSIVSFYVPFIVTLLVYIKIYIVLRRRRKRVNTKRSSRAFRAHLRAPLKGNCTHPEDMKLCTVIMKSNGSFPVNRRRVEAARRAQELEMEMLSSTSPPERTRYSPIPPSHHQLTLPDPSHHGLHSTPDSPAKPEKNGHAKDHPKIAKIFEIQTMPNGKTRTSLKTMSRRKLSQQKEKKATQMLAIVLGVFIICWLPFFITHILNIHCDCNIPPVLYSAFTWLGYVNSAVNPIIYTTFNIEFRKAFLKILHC
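Agonist mode: compounds alone added to overnight-plated D2 PathHunter cells for 90 min at 37 C, with 57 uM final dopamine (EC100) defining full response. Beta-arrestin recruitment detected by chemiluminescent reagent, read after 1 h at ambient temperature.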
D2 ag-2 – activates the human D2 dopamine receptor | P14416 | HEK293 T-REx D2 cells, calcium flux agonist mode | activation, % at 2 µM | 0.53% of 340,000 active | AID 485358;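 active = activation over 3 SD above normal in the single-dose calcium agonist read, cut at about 30% in these data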; note: 0% is about no effect
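Tetracycline-induced HEK293 T-REx cells with force-coupled D2 receptor, plated overnight at 30 C, loaded with no-wash calcium dye. After a 10 s baseline, compound was pin-added and calcium flux read kinetically for 180 s; calcium rises flagged agonists.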
D2 PAM-1 – positively modulates the human D2 dopamine receptor allosterically; HEK293 T-REx D2, calcium flux, EC20 dopamine potentiation; potentiation, % at 10 µM; 0.34% of 340,000 active; P14416;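 active = potentiation over 3 SD above the plate norm, cut at about 30% in these data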; note: 0% is about no effect
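Using a no-wash calcium dye in inducible, force-coupled HEK293 Trex cells expressing D2, we tracked fluorescence each second for 180 s after compound, then for 180 s after EC20 dopamine to detect augmented signalling.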
D2 PAM-2 – human D2 receptor positive allosteric modulation. P14416. DiscoveRx D2 beta-arrestin cells, luminescence, 90 min; 100% = 57 uM dopamine signal. potentiation, % (concentration not given with the values). 0.23% of 360,000 active. AID 624464; in the data active = potentiation above about 50%; inconclusive = mostly about 30% to 49%
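D2 cells co-treated with compound plus 50 nM dopamine (EC20) for 90 min at 37 deg C to detect potentiation. Beta-arrestin recruitment was read as enzyme-fragment luminescence after 1 h at ambient temperature. Full response was set by 57 uM dopamine.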
D2 antag – antagonists of human D2 dopamine receptor; HEK293 TREx D2 cells, calcium flux, dopamine EC80; P14416; inhibition, % at 10 µM; 2% of 340,000 active; in the data active = inhibition above about 30%; inactive = below that, where a call was filed; note: 0% is about no effect
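Inhibition of EC80 dopamine-driven calcium flux, recorded kinetically, defines activity here; cells are a tetracycline-induced HEK293 T-REx line expressing force-coupled D2.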
* = called active by the depositor.

O=C(NCc1ccccc1)c1nc[nH]c1C(=O)N1CCc2ccccc2C1 was read as D2 ag-1 1 and D2 PAM-2 -13.
`Cc1ccc(C(=O)N/N=C\C=C\c2ccccc2[N+](=O)[O-])cn1` gave D2 ag-1 -3, D2 ag-2 2, D2 PAM-1 -31, D2 PAM-2 -4 and D2 antag 47*.
For Cc1cccc(N2C(=O)C(Cl)=C(Nc3c(C)n(C)n(-c4ccccc4)c3=O)C2=O)c1C the results were D2 ag-1 1, D2 ag-2 1, D2 PAM-1 -2, D2 PAM-2 -18 and D2 antag 4.
Cc1nnc(NC(=O)NC(C)N2C(=O)C3C4C=CC(C4)C3C2=O)s1 (stereo not drawn) was read as D2 ag-1 1, D2 ag-2 1, D2 PAM-1 -2, D2 PAM-2 -2 and D2 antag 5.
For CC1CN(C(=O)CCC(=O)N2CCN(c3ccccn3)CC2)c2ccccc2O1 (stereo not drawn) the results were D2 ag-1 -3, D2 ag-2 0, D2 PAM-1 -7, D2 PAM-2 -3 and D2 antag -22.
For COc1ccc(C)cc1NC(=O)c1nnn(CC(=O)Nc2c(C)cccc2C)c1N the results were D2 PAM-1 3.
CCCNS(=O)(=O)c1ccc(OCC(=O)NCCCOC)cc1 was read as D2 ag-1 1, D2 ag-2 1, D2 PAM-1 -14, D2 PAM-2 -3 and D2 antag 30*.
Screening CCC(=O)Nc1ccc2c(c1)OCCO2 returned D2 ag-1 0, D2 ag-2 0, D2 PAM-1 30*, D2 PAM-2 2 and D2 antag 8.
Screening Cc1ccc(CN2CCN(Cc3cccc4c3OCO4)CC2CCO)cc1 (stereo not drawn) returned D2 ag-1 -1, D2 ag-2 0, D2 PAM-1 -19, D2 PAM-2 -13 and D2 antag 88*.
CC(C)CCN1CCN(Cc2cccc3nonc23)CC1CCO (stereo not drawn) was read as D2 ag-1 -2, D2 ag-2 1, D2 PAM-1 -23, D2 PAM-2 -7 and D2 antag 54*.
`O=C(/C=C/c1ccc(N2CCC(c3ccccc3)=N2)cc1)c1ccccc1` gave D2 ag-1 -5, D2 ag-2 37*, D2 PAM-1 -4, D2 PAM-2 -14 and D2 antag 33*.
`Cc1ccc(NC(=O)CN2C(=O)c3ccccc3S2(=O)=O)cc1C` gave D2 ag-1 -3, D2 ag-2 0, D2 PAM-1 -3, D2 PAM-2 -5 and D2 antag -3.
S=C(Nc1ccc(Cl)cc1)c1nc2ccccc2s1 was read as D2 ag-1 -3, D2 ag-2 0, D2 PAM-1 2, D2 PAM-2 -18 and D2 antag -7.
For COCCn1c(SCC(=O)Nc2cc(C)on2)nc2cc(Cl)ccc2c1=O the results were D2 ag-1 1, D2 ag-2 0, D2 PAM-1 72*, D2 PAM-2 -12 and D2 antag 1.
CCOC(=O)c1ccccc1NC(=O)NCc1c(-n2cccc2)sc2c1CCCC2 was read as D2 ag-2 -1 and D2 PAM-1 -4.
`Cc1ccc(Cl)c(OCCN2CCc3ccccc3C2)c1` gave D2 ag-1 -2, D2 ag-2 2, D2 PAM-1 -16, D2 PAM-2 -6 and D2 antag 66*.
For CN(/N=C/c1cc([N+](=O)[O-])ccc1O)c1ccccc1 the results were D2 ag-1 -8, D2 ag-2 3, D2 PAM-1 3, D2 PAM-2 -18 and D2 antag 7.
For COc1cc(NC(=O)CCc2c(C)nc3nc(-c4cc(OC)cc(OC)c4)nn3c2C)cc(OC)c1 the results were D2 ag-2 0 and D2 PAM-1 -10.
`COc1cccc(CNS(=O)(=O)c2cc(Br)cc3c2N(C(C)=O)C(C)C3)c1` (stereo not drawn) gave D2 ag-1 -1, D2 ag-2 0, D2 PAM-1 -23, D2 PAM-2 -13 and D2 antag 40*.
Screening COc1ccc(OC)c(CN2CCN(C(=O)c3ccc(F)cc3)CC2)c1 returned D2 ag-1 -4, D2 ag-2 1, D2 PAM-1 4, D2 PAM-2 -27 and D2 antag 41*.
For CCOc1ccc(CNC(=O)c2cc3c(=O)n(Cc4cccs4)ccc3nc2C)cc1 the results were D2 ag-2 -1 and D2 PAM-1 -22.
Screening CCc1ccccc1NC1Nc2cc(C)nn2S1 (stereo not drawn) returned D2 ag-1 -4, D2 ag-2 0, D2 PAM-1 56*, D2 PAM-2 -8 and D2 antag 8.
CC(=O)Nc1ccc(NC(=O)C2CCN(S(=O)(=O)c3ccc4c(c3)CCCC(=O)N4)CC2)cc1 was read as D2 ag-2 1 and D2 PAM-1 4.
Cc1ccc(NC(=O)CS(=O)CC(=O)N(CC(=O)NC2CCCC2)c2cc(C)ccc2C)cc1 (stereo not drawn) was read as D2 ag-1 -2, D2 PAM-1 -9 and D2 PAM-2 -17.
Screening CC1CCCN(CCOCCOc2ccc(Cl)cc2Br)C1 (stereo not drawn) returned D2 ag-1 -4, D2 ag-2 1, D2 PAM-1 -23, D2 PAM-2 -6 and D2 antag 83*.
NC(=O)C(c1ccccc1)C1CCCCC1 (stereo not drawn) was read as D2 ag-1 -5, D2 ag-2 0, D2 PAM-1 -5, D2 PAM-2 -23 and D2 antag 52*.
`CCOC(=O)c1sc(N/N=C/c2cc(Br)c(O)c(OC)c2)nc1C` gave D2 ag-1 41*, D2 ag-2 -1, D2 PAM-1 13, D2 PAM-2 51* and D2 antag -12.
Screening CCOc1ccccc1N1CCN(CC(=O)NC(C)c2ccccc2)CC1 (stereo not drawn) returned D2 ag-1 3, D2 ag-2 0, D2 PAM-1 -20, D2 PAM-2 -23 and D2 antag 100*.
COc1ccc(/C=C/c2nc(C#N)c(N3CCC(C(N)=O)CC3)o2)cc1OC was read as D2 ag-2 0 and D2 PAM-1 -1.
CCN(CC)C(=O)c1ccc(C)c(Br)c1 was read as D2 ag-1 0, D2 ag-2 0, D2 PAM-1 -6, D2 PAM-2 1 and D2 antag 31*.
`CCOC(=O)Nc1ccc2c(CN3CCC(C(=O)OC)CC3)cc(=O)oc2c1` gave D2 ag-1 1, D2 ag-2 28, D2 PAM-1 -1, D2 PAM-2 -3 and D2 antag 3.
Screening N#Cc1ccc(Sc2ccccn2)c([N+](=O)[O-])c1 returned D2 ag-1 4, D2 ag-2 0, D2 PAM-1 11, D2 PAM-2 3 and D2 antag 38*.
For Cc1ccc(CNC(=O)CCc2c(C)c3cc4c(C)coc4cc3oc2=O)cc1 the results were D2 ag-2 -1 and D2 PAM-1 11.
